Results reported in PubChem BioAssay (NCATS).
Records with an inconclusive call do not appear. A number with no mark means an inactive call. The source made the active and inactive calls. The call rests on the fitted dose curve; in most records, active means well fitted cell-killing curve with a large enough effect; inconclusive means small, poorly fitted or top-dose-only effect, or effect the other way; inactive means flat fitted curve, though single readings scatter.

Each molecule was assayed on HeLa (assay: Primary qHTS to identify gynecologic anti-cancer compounds using libraries of approved drugs and bioactive compounds (AID 1345084; further: nearly all actives have a fitted effect of over 55% in size)). Details: Gynecologic cancer cell panel viability, ATPlite luminescence, 48 h; series mostly up to 57.5 µM; activity change, negative = cytotoxicity: at the top concentration.
Procedure, shortened: (§1)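 48 h compound exposure at 37 C, 5% CO2; five-point qHTS. ATPlite luminescence readout of cell ATP.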
On the % scale 0 is the no-effect control and ±100 the full control effect; potency means the concentration at half of the fitted maximal effect.

Structure (SMILES) | activity change, negative = cytotoxicity | Potency
CCC(C)C(C)(COC(N)=O)COC(N)=O (stereo not drawn) | 6.97% | –
CN1CCC(O)(c2ccc(F)cc2)C(C(=O)c2ccc(F)cc2)C1 (stereo not drawn) | -16.9% | –
CCC1(c2ccc(N)cc2)CCC(=O)NC1=O (stereo not drawn) | -0.0721% | –
C[C@]12Cc3cn[nH]c3C[C@@H]1CC[C@@H]1[C@@H]2CC[C@@]2(C)[C@H]1CC[C@]2(C)O | -5.32% | –
[N-]=[N+]=CC(=O)OC[C@H](N)C(=O)O | -12% | –
COc1cc(CCN)cc(OC)c1OC | 6.56% [at 116 µM] | –
CCC(CC)(CNC(=O)CCCO)c1cccc(OC)c1 | 11.4% | –
C=C(C)[C@H]1CN[C@H](C(=O)O)[C@H]1CC(=O)O | 13% | –
C[C@]12CC[C@H]3[C@@H](CCC4=CC(=O)CC[C@@H]43)[C@@H]1CC[C@@H]2OC(=O)CCC1CCCCC1 | – | 11.2 µM (active)
Nc1nc(N)nc(NC2CC2)n1 | -7.03% | –
O=C1OC(CCN2CCCCC2)OC1(c1ccccc1)c1ccccc1 (stereo not drawn) | -0.442% | –
O=C1CN=C(c2ccccc2)c2cc([N+](=O)[O-])ccc2N1 | -5.93% | –
CN1CC[C@]23c4c5ccc(O)c4O[C@H]2[C@@H](O)C=C[C@H]3[C@H]1C5 | 5.25% [at 116 µM] | –
CN1C(=O)COc2c(C(=O)NC3CN4CCC3CC4)cc(Cl)cc21 (stereo not drawn) | -0.113% | –
CC(C)(N)Cc1ccccc1Cl | 18.9% | –
CC(Cc1ccccc1)N(C)Cc1ccco1 (stereo not drawn) | 5.94% | –
Clc1cccc(SC2CCNCC2)n1 | 16.8% | –

Structure (SMILES) | activity change, negative = cytotoxicity | Potency
C=CCC1(C(C)CC)C(=O)NC(=O)NC1=O (stereo not drawn) | -12.6% | –
CCN[C@@H](C)Cc1ccccc1 | -1.76% [at 116 µM] | –
Clc1ccccc1N1CCNCC1 | 8.33% | –
O=C(O)CCCc1ccc(N(CCCl)CCCl)cc1 | -0.0828% | –
C[C@]12CC[C@H]3[C@@H](CC[C@@]45O[C@H]4C(O)=C(C#N)C[C@]35C)[C@H]1CC[C@H]2O | -16.7% | –
O=c1[nH]c2ccccc2n1C1CCNCC1 | 0.0994% | –
C=CCN1C[C@H](C)N([C@H](c2ccc(C(=O)N(CC)CC)cc2)c2cccc(OC)c2)C[C@H]1C | – | inactive
c1ccc(N2CCNCC2)cc1 | 1.2% | –
CCCOC(=O)c1cncn1C(C)c1ccccc1 (stereo not drawn) | 7.84% | –
C[C@]12CC[C@H]3[C@@H](CCC4=CC(=O)CC[C@@H]43)[C@@H]1CC[C@@H]2OC(=O)CCc1ccco1 | – | 3.16 µM (active)
CC(Cc1ccccc1)NCCn1cnc2c1c(=O)n(C)c(=O)n2C (stereo not drawn) | -7.78% [at 116 µM] | –
C#CC(O)(C=CCl)CC (stereo not drawn) | 10.6% | –
CCc1cc2c(s1)-n1c(C)nnc1CN=C2c1ccccc1Cl | 6.62% | –
CC[N+]1(CC)CCC(OC(=O)C(O)(c2ccccc2)c2ccccc2)C1 (stereo not drawn) | 14.9% | –
CC(=O)C1CCOC1=O (stereo not drawn) | 13.7% | –
ClCCN1CCCC1 | 7.5% | –
COc1c2c(cc3c1OCO3)CCN(C)C2 | -3.53% | –

These molecules were tested on Hek293T in the same assay as above. Details: Gynecologic cancer cell panel viability, ATPlite luminescence, 48 h, control line for the selectivity index; series mostly up to 57.5 µM; activity change, negative = cytotoxicity: at the top concentration.
Procedure, shortened: as §1

Structure (SMILES) | activity change, negative = cytotoxicity | outcome
CCC(C)C(C)(COC(N)=O)COC(N)=O (stereo not drawn) | 5.48% | –
CN1CCC(O)(c2ccc(F)cc2)C(C(=O)c2ccc(F)cc2)C1 (stereo not drawn) | -2.63% | –
CCC1(c2ccc(N)cc2)CCC(=O)NC1=O (stereo not drawn) | 17.5% | –
C[C@]12Cc3cn[nH]c3C[C@@H]1CC[C@@H]1[C@@H]2CC[C@@]2(C)[C@H]1CC[C@]2(C)O | 0.976% | –
[N-]=[N+]=CC(=O)OC[C@H](N)C(=O)O | 4.98% | –
COc1cc(CCN)cc(OC)c1OC | 1.88% [at 116 µM] | –
CCC(CC)(CNC(=O)CCCO)c1cccc(OC)c1 | -1.27% | –
C=C(C)[C@H]1CN[C@H](C(=O)O)[C@H]1CC(=O)O | 2.34% | –
C[C@]12CC[C@H]3[C@@H](CCC4=CC(=O)CC[C@@H]43)[C@@H]1CC[C@@H]2OC(=O)CCC1CCCCC1 | -13.7% | –
Nc1nc(N)nc(NC2CC2)n1 | 3.08% | –
O=C1OC(CCN2CCCCC2)OC1(c1ccccc1)c1ccccc1 (stereo not drawn) | 5.32% | –
O=C1CN=C(c2ccccc2)c2cc([N+](=O)[O-])ccc2N1 | 3% | –
CN1CC[C@]23c4c5ccc(O)c4O[C@H]2[C@@H](O)C=C[C@H]3[C@H]1C5 | 5.07% [at 116 µM] | –
CN1C(=O)COc2c(C(=O)NC3CN4CCC3CC4)cc(Cl)cc21 (stereo not drawn) | 4.54% | –
CC(C)(N)Cc1ccccc1Cl | 1.23% | –
CC(Cc1ccccc1)N(C)Cc1ccco1 (stereo not drawn) | 7.2% | –
Clc1cccc(SC2CCNCC2)n1 | 11.2% | –

Structure (SMILES) | activity change, negative = cytotoxicity | outcome
C=CCC1(C(C)CC)C(=O)NC(=O)NC1=O (stereo not drawn) | 3.11% | –
CCN[C@@H](C)Cc1ccccc1 | -10.4% [at 116 µM] | –
Clc1ccccc1N1CCNCC1 | -4.01% | –
O=C(O)CCCc1ccc(N(CCCl)CCCl)cc1 | -2.59% | –
C[C@]12CC[C@H]3[C@@H](CC[C@@]45O[C@H]4C(O)=C(C#N)C[C@]35C)[C@H]1CC[C@H]2O | -2.03% | –
O=c1[nH]c2ccccc2n1C1CCNCC1 | 1.83% | –
C=CCN1C[C@H](C)N([C@H](c2ccc(C(=O)N(CC)CC)cc2)c2cccc(OC)c2)C[C@H]1C | – | inactive
c1ccc(N2CCNCC2)cc1 | -0.874% | –
CCCOC(=O)c1cncn1C(C)c1ccccc1 (stereo not drawn) | 22.2% | –
C[C@]12CC[C@H]3[C@@H](CCC4=CC(=O)CC[C@@H]43)[C@@H]1CC[C@@H]2OC(=O)CCc1ccco1 | -3.79% | –
CC(Cc1ccccc1)NCCn1cnc2c1c(=O)n(C)c(=O)n2C (stereo not drawn) | 3.12% [at 116 µM] | –
C#CC(O)(C=CCl)CC (stereo not drawn) | 0.0651% | –
CCc1cc2c(s1)-n1c(C)nnc1CN=C2c1ccccc1Cl | 16.3% | –
CC[N+]1(CC)CCC(OC(=O)C(O)(c2ccccc2)c2ccccc2)C1 (stereo not drawn) | 11% | –
CC(=O)C1CCOC1=O (stereo not drawn) | 1.95% | –
ClCCN1CCCC1 | -1.62% | –
COc1c2c(cc3c1OCO3)CCN(C)C2 | -2.02% | –
